# The source made the active and inactive calls. Rule as the data show it, unless noted: active = inhibition above about 80%; inactive = the rest.
# How the values were obtained:
# [1] = sensitizers of A549 cells to miR-34 induction, primary screen, imaging, A549 dox-inducible miR-34, nuclei and caspase counts (AID 1347080;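 active = compounds whose cell count with miR-34 switched on is under 0.7 times the count with it off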); conditions: A549 miR-34 inducible, Hoechst nuclei count, 48 h
# [2] = survival rescue of mitochondrial mutant cells in low glucose, primary screen, MELAS cybrids, Rieske KO mouse fibroblasts, CellTiter-Glo (AID 1508586;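 active = mean z-score across replicates of 1.96 or higher in either the MELAS or the Rieske mutant cell line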;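 also: z relative to plate mean and SD of compound and empty wells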)
# [3] = LFS_MB_P medulloblastoma growth inhibition, cell-based, chromothripsis tumors, cisplatin or BGB combos (AID 1671449); conditions: LFS_MB_P medulloblastoma cells;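 also: cells exposed for 96 hours; 0% = vehicle DMSO and 100% = killing by high DMSO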
# [4] = HDN33 neuroblastoma growth inhibition, cell-based, chromothripsis tumors, cisplatin or BGB combos (AID 1671450); conditions: HDN33 neuroblastoma cells, stronger effect = higher value;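 also: cells exposed to compound for four days; 0% = vehicle DMSO and 100% = cell killing by high DMSO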
# [5] = ICB984 medulloblastoma cell growth inhibition, synergistic combos for chromothripsis tumors, cisplatin or BGB combos (AID 1671451; call rule not given here;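 also: cells exposed for 96 hours before readout; 0% = vehicle DMSO and 100% = killing by high DMSO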); conditions: ICB984 medulloblastoma cells, drug combinations, stronger effect = higher value
# [6] = LFS_MB_1R medulloblastoma cell growth inhibition, synergistic combos for chromothripsis tumors, cisplatin or BGB combos (AID 1671452); conditions: LFS_MB_1R medulloblastoma cells, stronger effect = higher value;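 also: cells exposed for 96 hours before readout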
# [7] = HTB85 osteosarcoma cell growth inhibition, synergistic combos for chromothripsis tumors, BGB or cisplatin IC20 combos (AID 1671453); conditions: HTB85 osteosarcoma cells, drug combinations, stronger effect = higher value;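 also: cells exposed for 96 hours before readout; 0% = vehicle DMSO and 100% = high DMSO killing control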
# [8] = CRL2098 osteosarcoma cell growth inhibition, synergistic combos for chromothripsis tumors, BGB or cisplatin IC20 combos (AID 1671454); conditions: CRL2098 osteosarcoma cells, drug combinations, stronger effect = higher value;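 also: cells exposed for 96 h before readout; 0% = vehicle DMSO and 100% = killing by high DMSO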
# [9] = HD-MB03 medulloblastoma cell growth inhibition, synergistic combos for chromothripsis tumors, BGB or cisplatin IC20 combos (AID 1671455; in the data active = inhibition above about 83%;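 also: 0% = vehicle DMSO and 100% = high DMSO as cytotoxic control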); conditions: HD-MB03 medulloblastoma cells, stronger effect = higher value
# [10] = UWB1.289 ovarian carcinoma cell growth inhibition, synergistic combos for chromothripsis tumors, BGB or cisplatin combos (AID 1671456); conditions: UWB1.289 ovarian carcinoma cells, stronger effect = higher value;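 also: cells exposed to compound for four days; 0% = vehicle DMSO and 100% = killing by high DMSO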
# [11] = LFS_MB_2R medulloblastoma cell growth inhibition, synergistic combos for chromothripsis tumors, cisplatin combos (AID 1671457); conditions: LFS_MB_2R medulloblastoma cells, stronger effect = higher value;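 also: cells exposed to compound for four days before readout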
# [12] = MDA-MB-436 breast carcinoma cell growth inhibition, synergistic combos for chromothripsis tumors, BGB or cisplatin combos (AID 1671458; call rule not given here;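 also: cells exposed for 96 hours; 0% = vehicle DMSO and 100% = killing by high DMSO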); conditions: MDA-MB-436 breast carcinoma growth inhibition, drug combinations, stronger effect = higher value
# [13] = UWB1.289_BRCA1 ovarian cancer growth, cell-based, BGB or cisplatin combinations (AID 1671459); conditions: UWB1.289 BRCA1 ovarian carcinoma, drug combinations, stronger effect = higher value
# [14] = human astrocyte viability loss, single and combined drugs, cytotoxicity control for chromothriptic childhood tumor combination screen, cell-based, BGB or cisplatin IC20 combos (AID 1671460); conditions: Human astrocytes, drug combinations, stronger effect = higher value;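 also: cells exposed to compounds for 96 hours before viability readout; 0% = vehicle and 100% = killing control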
# [15] = growth inhibition of BT084 medulloblastoma cells, cell-based, ICGC_MB145, cisplatin and BGB IC40 combos (AID 1671461); conditions: drug combinations, stronger effect = higher value;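 also: cells exposed to drugs for 96 hours; 0% = vehicle DMSO and 100% = high DMSO full killing control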
# [16] = growth inhibition of RCMB18 medulloblastoma cells, cell-based, cisplatin and BGB IC40 combos (AID 1671462); conditions: stronger effect = higher value;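 also: cells exposed to compound for four days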
# [17] = growth inhibition of CRL1545 osteosarcoma cells, cell-based, cisplatin and BGB IC20 combos (AID 1671464); conditions: stronger effect = higher value;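 also: cells exposed to compound for 96 hours before readout; 0% = vehicle DMSO and 100% = high DMSO killing control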
# [18] = measured here: combination with BGB IC40, at 0.05 µM
# [19] = measured here: with BGB IC20 combination, at 0.5 µM
# [20] = measured here: with cisplatin IC20 combination, at 0.5 µM
# [21] = measured here: combination with cisplatin, at 0.5 µM
# [22] = measured here: combination with cisplatin, at 5 µM
compound,measurement,setting,value
COc1ccccc1S(=O)(=O)Nc1ccc2c(c1)CN(C)C(=O)N2,fold change,"[1]; stronger effect = lower value, cell number ratio, induced over uninduced",1.02 (inactive)
same,fold change,[1]; measured here: relative caspase fold change +Dox/-Dox,0.364
same,cell count,"[1]; measured here: total cells with miR-34 induction, stronger effect = lower value",6410
same,cell count,[1]; measured here: total cells without miR-34 induction,6310
same,z-score,"[2]; MELAS cybrid survival, CellTiter-Glo 48 h, stronger effect = higher value",0.202 (inactive)
same,z-score,"[2]; Rieske KO mouse fibroblast survival, CellTiter-Glo 72 h",-0.445
same,inhibition,"[3]; at 0.5 µM, stronger effect = higher value",-27% (inactive)
same,inhibition,"[3]; measured here: combination with BGB IC20, at 0.005 µM",-35.7%
same,inhibition,"[3]; measured here: combination with BGB IC40, at 0.005 µM",-46.6%
same,inhibition,[3]; [18],-41.2%
same,inhibition,"[3]; measured here: combination with cisplatin, at 0.5 µM, stronger effect = higher value",-73.8%
same,inhibition,"[3]; measured here: combination with cisplatin, at 5 µM, stronger effect = higher value",27.9%
same,inhibition,"[4]; BGB combo, at 5 µM",10.4%
same,inhibition,[4]; at 0.5 µM,-28.2% (inactive)
same,inhibition,"[4]; cisplatin combo, at 5 µM",19.3%
same,inhibition,[4]; [19],-28.2%
same,inhibition,[4]; [20],-25.5%
same,inhibition,"[4]; single agent, at 5 µM",26.1%
same,inhibition,"[5]; BGB IC20 combo, at 0.005 µM",0.625%
same,inhibition,"[5]; BGB IC40 combo, at 0.005 µM",-32.2%
same,inhibition,"[5]; BGB IC40 combo, at 0.05 µM",2.94%
same,inhibition,[5]; at 0.5 µM,-27.9% (inactive)
same,inhibition,"[5]; cisplatin combo, at 0.05 µM",-1.96%
same,inhibition,"[5]; cisplatin combo, at 0.5 µM",-28%
same,inhibition,"[5]; cisplatin combo, at 5 µM",-22.2%
same,inhibition,"[5]; measured here: 5 uM single agent, at 5 µM",-15.3%
same,inhibition,[6]; at 0.5 µM,-15.2% (inactive)
same,inhibition,[6]; [18],-24.6%
same,inhibition,[6]; [21],-10.4%
same,inhibition,[6]; [22],42.8%
same,inhibition,[7]; at 0.5 µM,-7.92% (inactive)
same,inhibition,"[7]; measured here: with BGB IC20, at 0.5 µM",9.14%
same,inhibition,"[7]; measured here: with BGB IC20, at 5 µM",38.2%
same,inhibition,"[7]; measured here: with cisplatin IC20, at 0.5 µM",-13.9%
same,inhibition,"[7]; measured here: with cisplatin IC20, at 5 µM",31.4%
same,inhibition,"[7]; single agent, at 5 µM",32.5%
same,inhibition,[8]; at 0.5 µM,-31.4% (inactive)
same,inhibition,"[8]; measured here: combination with BGB at IC20, at 0.5 µM",0.952%
same,inhibition,"[8]; measured here: combination with cisplatin at IC20, at 0.5 µM",-85.9%
same,inhibition,[9]; at 0.5 µM,-5.44% (inactive)
same,inhibition,"[9]; measured here: combo with BGB at IC20, at 0.5 µM",-9.22%
same,inhibition,"[9]; measured here: combo with cisplatin at IC20, at 0.5 µM",-6.26%
same,inhibition,[10]; at 0.5 µM,-14.3% (inactive)
same,inhibition,"[10]; measured here: inhibition with BGB combination, at 0.05 µM",-45%
same,inhibition,"[10]; measured here: inhibition with cisplatin combination, at 0.05 µM",-24.9%
same,inhibition,[11]; at 0.5 µM,-17.7% (inactive)
same,inhibition,[11]; [21],-4.41%
same,inhibition,[11]; [22],24.4%
same,inhibition,[12]; at 0.5 µM,-11.9% (inactive)
same,inhibition,"[12]; measured here: BGB combination, at 0.5 µM",-2.15%
same,inhibition,"[12]; measured here: BGB combination, at 5 µM",-5.52%
same,inhibition,"[12]; measured here: cisplatin combination, at 0.5 µM",-32.4%
same,inhibition,"[12]; measured here: cisplatin combination, at 5 µM",-10.1%
same,inhibition,"[13]; BGB combination, concentration series, at 5 µM",37.7%
same,inhibition,[13]; at 0.5 µM,-12% (inactive)
same,inhibition,"[13]; cisplatin combination, concentration series, at 5 µM",55.6%
same,inhibition,[14]; at 0.5 µM,9.7% (inactive)
same,inhibition,"[14]; measured here: combo with BGB IC20, at 0.5 µM",13.1%
same,inhibition,"[14]; measured here: combo with cisplatin IC20, at 0.5 µM",4.75%
same,inhibition,[15]; at 0.5 µM,-13.5% (inactive)
same,inhibition,"[15]; cisplatin combination, at 0.5 µM",-9.06%
same,inhibition,"[15]; cisplatin combination, at 5 µM",15.1%
same,inhibition,"[15]; measured here: BGB IC40 combination 0.05 uM, at 0.05 µM",-35.9%
same,inhibition,"[15]; single agent, at 5 µM",28.1%
same,inhibition,[16]; at 0.5 µM,-15.3% (inactive)
same,inhibition,"[16]; cisplatin combo, at 5 µM",7.58%
same,inhibition,"[16]; measured here: BGB IC40 combination, at 0.05 µM",-26.3%
same,inhibition,[16]; [21],-32.4%
same,inhibition,"[16]; single agent, at 5 µM",7.98%
same,inhibition,[17]; at 0.5 µM,-26.6% (inactive)
same,inhibition,[17]; [19],-39.9%
same,inhibition,[17]; [20],-21.9%
same,inhibition,"[17]; single agent, at 0.05 µM",-32%
same,inhibition,"[17]; single agent, at 5 µM",6.08%

# — PubChem BioAssay
